Reference: the supplement of paper PMC10849652
Targets with a hit are over-represented here; the source holds about 7,900 in all. About 0.6% of all pairs of compound and target were hits. Values without a mark were called inactive.

What was measured:
Test in all cases: log2 fold change, soluble protein after heating vs DMSO (PISA); higher = thermal stabilisation; K562 cells, 10 uM, 30 min; active = over 0.2 and 3.5 SD of the protein, either way, in both replicates (recomputed)
[1] = compound: C1=CC=C(C=C1)[C@H](COC2=CC3=C(C=C2)NC(=O)N3)NC(=O)C4=CC=CN(C4=O)CC5=CC(=C(C=C5)F)F
Summary of the method: (§1)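 K562 cells at 2×10^6 cells/mL were exposed to 10 μM compound for 30 min, then aliquots were heated for 3 min across 48°C-58°C, pooled, and extracted in PBS containing 0.5% NP-40 at 4°C. The supernatant after 21,000xg for 90 min was taken as soluble protein and measured by TMTpro 16plex LC-MS/MS with channel sums equalised. Thermal stability is reported relative to control samples, with values from duplicates. Fold changes are given on a log2 scale.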

[2] = compound: CC1=C(SC2=C1C(=N[C@H](C3=NN=C(N32)C)CC(=O)N)C4=CC=C(C=C4)Cl)C
Summary of the method: as §1

[3] = compound: CC1=C2C(=CC=C1)N=C(N(C2=O)C3=CC=CC=C3C)CN4C=NC5=C(N=CN=C54)N
Summary of the method: as §1

[4] = compound: Cc1sc2c(c1C)C(c1ccc(Cl)cc1)=N[C@@H](CC(=O)OC(C)(C)C)c1nnc(C)n1-2
Summary of the method: as §1

[5] = compound: c1ccc([C@@H]2C[C@H]2NC2CCNCC2)cc1
Summary of the method: as §1

UniProt O75362, sequence (O75362 whole entry, looked up): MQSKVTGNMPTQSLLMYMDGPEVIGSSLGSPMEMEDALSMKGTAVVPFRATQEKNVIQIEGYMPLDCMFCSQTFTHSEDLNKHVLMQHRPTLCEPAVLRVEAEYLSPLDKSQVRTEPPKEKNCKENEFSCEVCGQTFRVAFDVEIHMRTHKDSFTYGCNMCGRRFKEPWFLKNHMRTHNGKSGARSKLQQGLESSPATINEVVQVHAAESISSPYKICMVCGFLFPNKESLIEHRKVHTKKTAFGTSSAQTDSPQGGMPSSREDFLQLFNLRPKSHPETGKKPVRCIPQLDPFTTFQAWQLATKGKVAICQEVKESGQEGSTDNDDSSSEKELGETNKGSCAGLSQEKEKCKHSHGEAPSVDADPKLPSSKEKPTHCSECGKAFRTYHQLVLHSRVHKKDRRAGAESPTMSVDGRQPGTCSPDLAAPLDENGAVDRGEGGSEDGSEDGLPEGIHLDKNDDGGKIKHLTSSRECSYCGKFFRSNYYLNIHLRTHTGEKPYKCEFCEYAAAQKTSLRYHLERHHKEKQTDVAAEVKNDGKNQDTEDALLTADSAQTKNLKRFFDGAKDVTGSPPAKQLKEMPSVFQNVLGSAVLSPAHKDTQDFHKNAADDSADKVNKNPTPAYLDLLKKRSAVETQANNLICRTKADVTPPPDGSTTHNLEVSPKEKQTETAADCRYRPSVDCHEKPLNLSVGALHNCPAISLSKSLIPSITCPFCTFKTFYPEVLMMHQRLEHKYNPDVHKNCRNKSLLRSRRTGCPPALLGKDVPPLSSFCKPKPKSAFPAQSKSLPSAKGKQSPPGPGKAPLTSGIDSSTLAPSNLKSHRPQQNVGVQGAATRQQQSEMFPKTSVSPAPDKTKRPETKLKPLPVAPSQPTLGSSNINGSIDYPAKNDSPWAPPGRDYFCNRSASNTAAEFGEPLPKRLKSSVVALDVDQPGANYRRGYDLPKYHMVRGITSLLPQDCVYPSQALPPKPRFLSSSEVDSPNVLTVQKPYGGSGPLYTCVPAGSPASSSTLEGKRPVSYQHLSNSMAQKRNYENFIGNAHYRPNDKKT
UniProt Q96JP5, sequence (Q96JP5 whole entry, looked up): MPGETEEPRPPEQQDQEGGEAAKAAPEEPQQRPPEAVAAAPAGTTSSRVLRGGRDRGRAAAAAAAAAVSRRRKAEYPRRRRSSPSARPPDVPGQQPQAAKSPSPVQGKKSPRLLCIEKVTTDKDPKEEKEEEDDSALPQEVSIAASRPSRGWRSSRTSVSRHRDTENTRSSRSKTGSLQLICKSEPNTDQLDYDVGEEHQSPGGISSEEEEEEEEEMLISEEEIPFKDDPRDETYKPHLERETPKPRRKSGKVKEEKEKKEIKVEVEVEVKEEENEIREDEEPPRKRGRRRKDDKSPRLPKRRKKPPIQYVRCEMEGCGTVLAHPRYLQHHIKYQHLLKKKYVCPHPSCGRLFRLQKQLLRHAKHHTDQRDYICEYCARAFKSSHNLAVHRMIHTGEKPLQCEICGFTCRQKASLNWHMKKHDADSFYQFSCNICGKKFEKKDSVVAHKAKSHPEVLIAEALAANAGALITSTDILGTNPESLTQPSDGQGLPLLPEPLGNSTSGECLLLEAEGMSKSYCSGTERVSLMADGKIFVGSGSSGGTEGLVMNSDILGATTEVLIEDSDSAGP
UniProt Q9NRM2, sequence (Q9NRM2 whole entry, looked up): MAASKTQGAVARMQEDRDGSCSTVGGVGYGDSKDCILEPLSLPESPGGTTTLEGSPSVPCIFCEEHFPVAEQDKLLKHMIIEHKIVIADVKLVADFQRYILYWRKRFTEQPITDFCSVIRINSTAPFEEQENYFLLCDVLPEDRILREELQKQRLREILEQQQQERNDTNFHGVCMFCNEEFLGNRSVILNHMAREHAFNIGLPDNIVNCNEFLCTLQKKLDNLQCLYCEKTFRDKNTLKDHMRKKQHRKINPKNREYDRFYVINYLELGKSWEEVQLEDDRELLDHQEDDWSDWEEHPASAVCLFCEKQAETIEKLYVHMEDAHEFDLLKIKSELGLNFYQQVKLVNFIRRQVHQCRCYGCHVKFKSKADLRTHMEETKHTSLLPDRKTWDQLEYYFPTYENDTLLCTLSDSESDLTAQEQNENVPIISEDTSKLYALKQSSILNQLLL
UniProt O95218, sequence (O95218 whole entry, looked up): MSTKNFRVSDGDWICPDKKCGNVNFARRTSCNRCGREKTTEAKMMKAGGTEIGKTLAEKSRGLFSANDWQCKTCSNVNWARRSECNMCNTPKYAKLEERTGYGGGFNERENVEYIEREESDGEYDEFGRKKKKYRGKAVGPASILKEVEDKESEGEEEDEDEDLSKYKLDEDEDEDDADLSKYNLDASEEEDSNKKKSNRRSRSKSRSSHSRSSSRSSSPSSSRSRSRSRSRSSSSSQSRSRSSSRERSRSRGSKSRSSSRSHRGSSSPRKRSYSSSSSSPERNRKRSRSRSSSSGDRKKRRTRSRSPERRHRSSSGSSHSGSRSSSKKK
UniProt Q9NXF8, sequence (Q9NXF8 whole entry, looked up): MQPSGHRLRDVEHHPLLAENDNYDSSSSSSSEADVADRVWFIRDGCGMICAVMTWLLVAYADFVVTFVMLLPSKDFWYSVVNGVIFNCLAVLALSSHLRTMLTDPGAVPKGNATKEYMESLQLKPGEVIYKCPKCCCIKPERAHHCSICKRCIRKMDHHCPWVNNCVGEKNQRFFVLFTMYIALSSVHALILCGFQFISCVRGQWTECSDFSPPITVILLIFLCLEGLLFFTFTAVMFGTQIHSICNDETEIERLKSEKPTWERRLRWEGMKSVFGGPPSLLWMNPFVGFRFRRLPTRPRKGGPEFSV
UniProt P31946, sequence (P31946 whole entry, looked up): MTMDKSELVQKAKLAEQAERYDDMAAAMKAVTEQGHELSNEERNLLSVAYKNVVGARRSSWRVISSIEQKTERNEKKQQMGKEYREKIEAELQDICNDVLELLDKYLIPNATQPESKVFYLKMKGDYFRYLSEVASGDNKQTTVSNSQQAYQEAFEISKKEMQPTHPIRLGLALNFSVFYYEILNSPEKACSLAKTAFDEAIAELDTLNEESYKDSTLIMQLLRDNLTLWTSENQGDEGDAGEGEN
UniProt Q8NB15, sequence (Q8NB15 whole entry, looked up): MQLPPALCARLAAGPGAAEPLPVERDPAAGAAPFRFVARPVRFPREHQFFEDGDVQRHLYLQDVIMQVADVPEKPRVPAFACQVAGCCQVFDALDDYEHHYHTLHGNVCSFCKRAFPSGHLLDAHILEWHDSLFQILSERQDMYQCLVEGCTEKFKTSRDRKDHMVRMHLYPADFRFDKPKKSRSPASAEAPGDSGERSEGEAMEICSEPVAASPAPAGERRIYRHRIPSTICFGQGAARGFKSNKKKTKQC
UniProt Q86WB0, sequence (Q86WB0 whole entry, looked up): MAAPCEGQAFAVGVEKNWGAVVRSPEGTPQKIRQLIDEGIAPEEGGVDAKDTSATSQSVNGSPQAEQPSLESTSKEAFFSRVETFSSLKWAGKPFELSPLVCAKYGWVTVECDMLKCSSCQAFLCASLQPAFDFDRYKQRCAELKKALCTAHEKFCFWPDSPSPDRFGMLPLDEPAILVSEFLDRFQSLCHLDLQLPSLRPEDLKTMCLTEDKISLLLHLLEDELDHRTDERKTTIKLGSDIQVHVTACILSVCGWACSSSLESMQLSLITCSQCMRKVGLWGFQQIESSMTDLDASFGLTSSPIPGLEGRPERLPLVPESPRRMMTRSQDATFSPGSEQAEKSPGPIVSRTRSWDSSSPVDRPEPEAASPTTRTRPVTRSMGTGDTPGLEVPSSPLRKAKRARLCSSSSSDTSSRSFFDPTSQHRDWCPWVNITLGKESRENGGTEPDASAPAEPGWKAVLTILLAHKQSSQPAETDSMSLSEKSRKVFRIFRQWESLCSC
UniProt Q96EC8, sequence (Q96EC8 whole entry, looked up): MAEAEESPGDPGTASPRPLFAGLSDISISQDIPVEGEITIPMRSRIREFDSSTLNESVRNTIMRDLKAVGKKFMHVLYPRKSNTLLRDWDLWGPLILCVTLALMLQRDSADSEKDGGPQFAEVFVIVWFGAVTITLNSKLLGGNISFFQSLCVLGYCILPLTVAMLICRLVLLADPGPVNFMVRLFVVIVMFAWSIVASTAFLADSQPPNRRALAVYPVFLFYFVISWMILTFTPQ

| Target | log2 fold change [1] | log2 fold change [2] | log2 fold change [3] | log2 fold change [4] | log2 fold change [5] |
| --- | --- | --- | --- | --- | --- |
| ZRANB2 (UniProt O95218) | -0.002 | -0.073 | -0.07 | 0.021 | 0.093 |
| ZNF217 (UniProt O75362) | -0.017 | 0.048 | 0.163 | -0.003 | 0.306 (active) |
| YIPF6 (UniProt Q96EC8) | 0.062 | -0.04 | 0.114 | 0.103 | 0.015 |
| ZBTB21 (UniProt Q9ULJ3) | -0.215 | -0.152 | 0.058 | 0.244 | 0.006 |
| YWHAB (UniProt P31946) | -0.024 | 0.024 | -0.01 | -0.004 | -0.03 |
| ZC3HC1 (UniProt Q86WB0) | -0.091 | 0.07 | 0.1 | -0.032 | -0.018 |
| ZFP91 (UniProt Q96JP5) | -0.038 | -0.221 | -0.052 | 0.096 | 0.03 |
| ZNF277 (UniProt Q9NRM2) | -0.134 | 0.028 | -0.007 | 0.286 | 0 |
| ZDHHC7 isoform 2 (UniProt Q9NXF8) |  | 0.088 | 0.131 | 0.135 | 0.081 |
| ZNF511 isoform 1 (UniProt Q8NB15) | -0.015 | -0.128 | 0.064 | -0.123 | 0.102 |
